Laboratory results published in PubChem BioAssay (NCI).
About 79,000 compounds went through this panel and 15% of them were active in at least one assay; those are over-represented in the sample as a whole. No stated cut-off is given here; in the data, active means growth inhibition above about 70%; inactive means the rest.

Assays:
[1] = NCI Yeast Anticancer Drug Screen. Data for the rad50 strain (AID 155);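 further: 0% = growth of vehicle-only cultures of the same strain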; conditions: S. cerevisiae rad50 strain growth inhibition; at 50.0 µM; stronger effect = higher value
Procedure, shortened: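 Growth of the mutant yeast was measured after compound exposure and referenced to vehicle-treated cultures.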

[2] = NCI Yeast Anticancer Drug Screen. Data for the mec2-1 strain (AID 157); conditions: S. cerevisiae mec2-1 strain, at 50.0 µM, stronger effect = higher value
Procedure, shortened: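 Cells of the genetically defined mec2-1 yeast strain are incubated with test compound. Inhibition of growth is calculated against vehicle-treated controls.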

[3] = NCI Yeast Anticancer Drug Screen. Data for the sgs1 mgt1 strain (AID 161);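 further: 0% = growth of cultures given vehicle only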; conditions: S. cerevisiae sgs1 mgt1 strain, at 50.0 µM, stronger effect = higher value
Procedure, shortened: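 Genetically altered yeast, compound exposure, growth inhibition relative to vehicle.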

[4] = NCI Yeast Anticancer Drug Screen. Data for the cln2 rad14 strain (AID 165);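 further: 0% = growth equal to vehicle treated cultures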; conditions: S. cerevisiae cln2 rad14 strain, at 50.0 µM, stronger effect = higher value
Procedure, shortened: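 The screen exposed genetically defined yeast (cln2 rad14) to test compounds and scored growth inhibition relative to vehicle-treated controls.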

[5] = NCI Yeast Anticancer Drug Screen. Data for the bub3 strain (AID 167); conditions: S. cerevisiae bub3 mutant strain, at 50.0 µM, stronger effect = higher value
Procedure, shortened: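 Whole-cell yeast assay. The mutant strain was incubated with compounds, and growth inhibition was determined by comparison with vehicle-treated cells.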

[6] = NCI Yeast Anticancer Drug Screen. Data for the mlh1 rad18 strain (AID 175); conditions: S. cerevisiae mlh1 rad18 strain growth inhibition; at 50.0 µM; stronger effect = higher value
Procedure, shortened: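 Compound-treated yeast growth, normalised to vehicle controls. Strain bears defined DNA repair mutations.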

Measured: growth inhibition

Cc1ccc(S(=O)(=O)NC(=O)NC23CC4CC(CC(F)(C4)C2)C3)cc1
inactive: [1] 37.9% | [2] 21.4% | [3] -13.6% | [4] 9.5% | [5] 13.8% | [6] 2.1%

CC1CC(C[N+](=O)[O-])CC2(C1)OCCO2 (configuration not stated)
inactive: [1] -1.5% | [2] -25.3% | [3] -28.6% | [4] 5.1% | [5] -28.8% | [6] -5.15%

CC[n+]1nc2ccccc2c(=Nc2ccccc2[N+](=O)[O-])[n-]1
inactive: [1] 11.8% | [2] 13.1% | [3] 12.3% | [4] 29.4% | [5] 25.2% | [6] 7.15%

N#Cc1c2c(c(-c3cccs3)n(C3OC(CO)C(O)C(O)C3O)c1=S)CCc1ccccc1-2 (configuration not stated)
inactive: [1] 10.7% | [2] -9.55% | [3] -3.35% | [4] -20.4% | [5] 0.8% | [6] 1.6%

COC(=O)/C=C1\C(=O)c2ccccc2-c2ccccc21
inactive: [1] 35.8% | [2] 35.4% | [3] 13.9% | [4] 20.3% | [5] 25.4% | [6] 51.6%

N#CCCCCCCCCCCC(=O)O
inactive: [1] -24.6% | [2] -55.9% | [3] 1.95% | [4] 1.45% | [5] -59.4% | [6] -10.2%

Cc1occ(Br)c(=O)c1O
inactive: [1] 12.9% | [2] 12.3% | [3] 17.5% | [4] 25.8% | [5] -0.85% | [6] 15.2%

Oc1ccccc1-c1n[nH]c(=S)n1/N=C/c1ccc(-c2ccc(Br)cc2)o1
inactive: [1] -30.5% | [2] -19.2% | [3] -29.2% | [4] -4.35% | [5] -20.1% | [6] -42.9%

Cc1ccc2c(c1)C(=Nc1ccc(Cl)cc1)C(=O)N2
inactive: [1] -1.6% | [2] 1.7% | [3] 1.75% | [4] -0.55% | [5] 18.9% | [6] 13.1%

CC(CN1CCCCC1)SSC(C)CN1CCCCC1 (configuration not stated)
inactive: [1] 41.8% | [2] 14.9% | [3] 27% | [4] -29.1% | [5] 11.5% | [6] 44.2%

Cc1cccc(Cl)c1N=Nc1c(C)nc(N)nc1-c1ccccc1
inactive: [1] 7.1% | [2] 15.8% | [3] 5.8% | [4] -11.5% | [5] 1.1% | [6] 7.8%

Oc1[nH]c2ccccc2c1N=NC(=S)Nc1ccccc1Cl
inactive: [1] -8.2% | [2] -2.3% | [3] 46.5% | [4] 36.2% | [5] 21.8% | [6] 26.2%

NC(CCC(F)(F)F)C(=O)O (configuration not stated)
inactive: [1] -4.1% | [2] -7.95% | [3] 7.2% | [4] 18.6% | [5] 17.5% | [6] 6.65%

CCCCCCCCCCCCCCCC(O)S(=O)(=O)O (configuration not stated)
inactive: [1] -27.2% | [2] -24.9% | [3] -10.1% | [4] 0.55% | [5] -29.4% | [6] -23.9%

Cc1ccc(N2C3=C(CC4=C2CC(C)(C)CC4=O)C(=O)CC(C)(C)C3)cc1
inactive: [1] -29.6% | [2] -25.1% | [3] -21.1% | [4] -15.9% | [5] -33.8% | [6] -24.9%

CC(C)CN(CC(=O)Nc1cccc(Cl)c1)CC(C)C
inactive: [1] -4.35% | [2] 11.9% | [3] 4.15% | [4] -17.9% | [5] 5.25% | [6] 2.1%

CCCCOC(=O)C(=O)/C(=C\n1c(=S)[nH]c2cc(C)ccc21)C(=O)C=C(C)C
inactive: [1] -15.6% | [2] -22% | [3] 3.05% | [4] -22.4% | [5] -10.7% | [6] -28.1%

CCCCOC(=O)C1C=C(N)CCC1 (configuration not stated)
inactive: [1] 12.8% | [2] 6.8% | [3] -3.35% | [4] -32.6% | [5] -9.05% | [6] -16.4%

COc1ccccc1-n1nnc2c(N)nc(N)nc21
inactive: [1] 7.05% | [2] -12.2% | [3] -13.2% | [4] 4.05% | [5] -22.1% | [6] -9.25%

O=c1[nH]c2cccnc2c(=O)n1O
inactive: [1] -6.5% | [2] -8.7% | [3] -7.35% | [4] -39.8% | [5] 12.2% | [6] -5.5%

Cc1cc2nc3ccc(O)cc3[n+](C)c2cc1N
inactive: [1] 57.7% | [2] 28.6% | [3] 31.6% | [4] 31.1% | [5] 15.9% | [6] 26.3%

CC(=O)NC(N)=O
inactive: [1] 3.9% | [2] 2.2% | [3] 28.4% | [4] -30.9% | [5] -1.9% | [6] 1.6%

CN1CCN(CC2C3CCC(C3)C2O)CC1 (configuration not stated)
inactive: [1] -9% | [2] -18.4% | [3] -16.1% | [4] 4.4% | [5] -4.7% | [6] -0.6%

CC(C)CCCCC(C)(C)OC(=O)NC(N)=O
inactive: [1] 7.25% | [2] 2% | [3] 12.2% | [4] 17.1% | [5] -17.6% | [6] 9.85%

Cc1cc([N+](=O)[O-])ccc1Sc1c2ccccc2nc2ccccc12
inactive: [1] -63.5% | [2] -16.2% | [3] -13.8% | [4] 11.3% | [5] -17.5% | [6] -18.9%

O=C1C2CCCCC2C(=O)N1O (configuration not stated)
inactive: [1] 60.1% | [2] -1.5% | [3] 18.8% | [4] 16.6% | [5] 1.45% | [6] 9.25%

Cc1[nH]c(=O)[nH]c(=O)c1CCS
inactive: [1] -12.2% | [2] 1.2% | [3] 5.3% | [4] 37.5% | [5] -20% | [6] -13.2%

COc1cc2c3c(c1OC)-c1cc4c(cc1CC3(C#N)N(C(=O)c1ccccc1)CC2)OCO4 (configuration not stated)
inactive: [1] 3.5% | [2] 8.05% | [3] -29.2% | [4] -5.35% | [5] 15.1% | [6] 26.1%

CC1c2nc(N)nc(N)c2CN1C(=O)c1ccccc1 (configuration not stated)
inactive: [1] 3.25% | [2] -5.7% | [3] -18.9% | [4] -13.6% | [5] -8.85% | [6] -0.85%

Cc1[nH]c2ccccc2c1C(Cc1ccccc1NC(=O)CCC(=O)O)c1c[nH]c2ccccc12 (configuration not stated)
inactive: [1] 9% | [2] -5.05% | [3] -4.5% | [4] -1.5% | [5] -0.9% | [6] 1.05%

C(=Nc1ccccc1-c1ccccc1N=Cc1ccccc1)c1ccccc1
inactive: [1] 7.6% | [2] 7.3% | [3] -1.25% | [4] 7.2% | [5] -7.75% | [6] -17.9%

O=C(Oc1ccccc1Cl)C1=C(C(=O)Oc2ccccc2Cl)CCC1
inactive: [1] 51.4% | [2] -1.2% | [3] 45.5% | [4] -1.45% | [5] 4.55% | [6] 9.75%

C=Cc1ccccc1NC(C(=O)O)c1ccccc1 (configuration not stated)
inactive: [1] 18.8% | [2] -5.05% | [3] -0.8% | [4] 18.6% | [5] 7.2% | [6] 1.35%

COC(=O)C1(C(=O)OC)OC(c2ccc(OC)cc2)[C@H]2C(=O)N(C)C(=O)[C@H]21 (some centres not stated)
inactive: [1] 2.75% | [2] -6% | [3] 3.1% | [4] -8.7% | [5] 10.2% | [6] 15.3%

CCN(CC)C(=O)Cn1c2c(c3ccccc31)CCCC2
inactive: [1] 33.4% | [2] -30.4% | [3] 2.2% | [4] 1.15% | [5] -2.6% | [6] -11.9%

CCOC(=O)C(C#N)C1CCCC(C)CC1 (configuration not stated)
inactive: [1] 13% | [2] 6.5% | [3] 3.5% | [4] 2.65% | [5] 34.1% | [6] 7.55%

NC(=O)N/N=C(/Cl)C(=O)NNC(N)=O
inactive: [1] -4.4% | [2] 6.25% | [3] -10.5% | [4] -81.2% | [5] -0.95% | [6] -27.1%
